Source: PubChem BioAssay
The source made the active and inactive calls.

How the values were obtained:
[1] = tested on: Plasmodium falciparum Sir2 (PF13_0152, Sir2A); experiment: pfSir2 binders on small-molecule microarrays, primary screen, biochemical, small-molecule microarray, 635 nm fluorescence (AID 1098); settings: small-molecule microarray binding, fluorescence 635 nm; higher = more signal;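 further: score merges spot fluorescence intensity with its signal-to-noise ratio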
[2] = small-molecule microarray binders of probe aDKK1, primary screen, biochemical, biotinylated probe, 635/667 nm fluorescence (AID 1099); settings: higher = more signal;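 further: score merges 667nm spot fluorescence with signal to noise across triplicate slides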
[3] = small-molecule microarray binders of probe aCHRDL2, primary screen, biochemical, biotinylated probe, 635/667 nm fluorescence (AID 1100); settings: higher = more signal
[4] = splicing luciferase reporter signal modulators, primary screen, spliceosome inhibition project, cell-based, HEK293, splice +/- reporter (AID 1101); settings: luminescence, 24 h, higher = more signal, called active from +8 up or from −8 down;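 further: HEK293 cells carrying a splicing-competent luciferase reporter gene; test concentration not given here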
[5] = molecular target: Fibroblast growth factor 10 (Homo sapiens) (UniProt O15520); experiment: FGF10 binders on small-molecule microarrays, primary screen, biochemical, small-molecule microarray, 635 nm fluorescence (AID 1102); settings: FGF10 binding, fluorescence 635 nm, higher = more signal
Fibroblast growth factor 10 (Homo sapiens), sequence (O15520 whole entry, looked up): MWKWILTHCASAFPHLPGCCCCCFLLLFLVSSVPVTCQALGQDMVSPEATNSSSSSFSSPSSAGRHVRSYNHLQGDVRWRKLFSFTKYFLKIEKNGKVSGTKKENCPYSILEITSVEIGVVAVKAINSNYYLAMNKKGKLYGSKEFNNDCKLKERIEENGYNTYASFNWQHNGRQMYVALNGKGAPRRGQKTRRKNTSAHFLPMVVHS

[6] = tested on: glycogen synthase kinase-3 (GSK3A per assay name; protocol says GSK3B); experiment: GSK3 binders on small-molecule microarrays, primary screen, biochemical, small-molecule microarray, 635 nm fluorescence, GSK3A (AID 1103); settings: small-molecule microarray binding, fluorescence 635 nm; higher = more signal; further: the record names both GSK3A and GSK3B
[7] = molecular target: Epidermal growth factor receptor (Homo sapiens) (UniProt P00533); experiment: EGFR binders on small-molecule microarrays, primary screen, biochemical, small-molecule microarray, 635 nm fluorescence (AID 1104); settings: EGFR binding, higher = more signal;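 further: score merges 667 nm emission intensity with spot signal to noise over triplicate slides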
Epidermal growth factor receptor (Homo sapiens), sequence (P00533 whole entry, looked up): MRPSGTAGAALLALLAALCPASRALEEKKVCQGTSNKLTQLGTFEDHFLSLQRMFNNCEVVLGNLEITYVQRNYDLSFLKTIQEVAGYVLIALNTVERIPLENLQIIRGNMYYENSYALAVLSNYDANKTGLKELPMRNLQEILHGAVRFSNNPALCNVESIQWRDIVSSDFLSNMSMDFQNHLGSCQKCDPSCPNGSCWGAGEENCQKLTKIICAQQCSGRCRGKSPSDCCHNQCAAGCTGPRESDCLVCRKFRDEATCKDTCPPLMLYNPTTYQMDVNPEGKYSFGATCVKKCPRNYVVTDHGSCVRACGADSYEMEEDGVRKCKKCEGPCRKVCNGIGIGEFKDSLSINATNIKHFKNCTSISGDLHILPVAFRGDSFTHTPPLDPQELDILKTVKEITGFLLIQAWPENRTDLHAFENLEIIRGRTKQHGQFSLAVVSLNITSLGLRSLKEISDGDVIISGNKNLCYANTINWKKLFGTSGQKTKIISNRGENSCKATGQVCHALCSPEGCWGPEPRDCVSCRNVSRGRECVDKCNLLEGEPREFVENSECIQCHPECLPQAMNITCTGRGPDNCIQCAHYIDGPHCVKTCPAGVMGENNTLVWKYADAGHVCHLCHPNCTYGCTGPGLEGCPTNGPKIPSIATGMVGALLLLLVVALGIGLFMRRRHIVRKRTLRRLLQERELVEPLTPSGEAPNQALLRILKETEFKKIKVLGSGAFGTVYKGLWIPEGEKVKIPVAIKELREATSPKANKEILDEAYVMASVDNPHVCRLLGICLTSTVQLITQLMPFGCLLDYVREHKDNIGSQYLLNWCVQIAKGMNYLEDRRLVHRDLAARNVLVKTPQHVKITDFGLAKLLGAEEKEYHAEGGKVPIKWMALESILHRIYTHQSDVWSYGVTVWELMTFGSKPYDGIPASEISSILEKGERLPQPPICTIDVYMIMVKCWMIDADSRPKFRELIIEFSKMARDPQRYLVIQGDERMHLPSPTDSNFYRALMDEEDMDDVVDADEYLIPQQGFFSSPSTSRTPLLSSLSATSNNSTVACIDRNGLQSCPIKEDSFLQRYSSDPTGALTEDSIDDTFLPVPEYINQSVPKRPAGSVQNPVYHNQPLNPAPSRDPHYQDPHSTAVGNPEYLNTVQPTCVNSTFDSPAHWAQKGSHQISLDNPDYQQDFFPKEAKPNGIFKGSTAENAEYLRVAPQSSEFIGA

[8] = molecular target: Follistatin-related protein 3 (Homo sapiens) (UniProt O95633); experiment: FSTL3 binders on small-molecule microarrays, primary screen, biochemical, small-molecule microarray, 635 nm fluorescence (AID 1105); settings: FSTL3 binding, higher = more signal;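 further: score merges emission near 667 nm and signal to noise per printed spot across three slides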
Follistatin-related protein 3 (Homo sapiens), sequence (O95633 whole entry, looked up): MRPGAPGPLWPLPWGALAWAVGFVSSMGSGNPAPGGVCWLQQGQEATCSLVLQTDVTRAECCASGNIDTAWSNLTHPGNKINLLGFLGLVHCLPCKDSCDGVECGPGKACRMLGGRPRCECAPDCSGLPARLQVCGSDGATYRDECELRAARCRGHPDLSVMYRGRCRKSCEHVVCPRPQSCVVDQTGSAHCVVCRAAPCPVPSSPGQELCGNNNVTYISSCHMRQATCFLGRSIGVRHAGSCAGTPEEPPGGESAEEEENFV

[9] = molecular target: Dickkopf-related protein 1 (Homo sapiens) (UniProt O94907); experiment: DKK1 binders on small-molecule microarrays, primary screen, biochemical, small-molecule microarray, 635 nm fluorescence scan (AID 1106); settings: DKK1 binding, higher = more signal;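 further: score merges emission near 667 nm with signal to noise over three replicate slides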
Dickkopf-related protein 1 (Homo sapiens), sequence (O94907 whole entry, looked up): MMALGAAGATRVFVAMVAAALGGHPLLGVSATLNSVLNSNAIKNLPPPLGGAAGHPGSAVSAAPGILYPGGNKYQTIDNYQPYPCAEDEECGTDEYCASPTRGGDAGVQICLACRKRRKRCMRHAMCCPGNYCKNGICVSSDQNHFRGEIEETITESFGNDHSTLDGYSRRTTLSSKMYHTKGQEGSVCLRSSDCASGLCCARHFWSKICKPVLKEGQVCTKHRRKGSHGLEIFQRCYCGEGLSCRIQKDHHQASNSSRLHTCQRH

[10] = tested on: Inhibin beta A chain (activin A); experiment: INHBA (activin A) binders on microarrays, primary screen, biochemical, small-molecule microarray, 635 nm fluorescence scan (AID 1107); settings: small-molecule microarray binding, higher = more signal;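 further: mouse activin A protein probed at 4.33 µg/mL on printed slides; score merges bound-protein fluorescence near 667 nm with spot signal-to-noise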
[11] = tested on: Human papillomavirus type 1a protein E7 (residues 44-93); experiment: HPV1a E7 fragment binders on microarrays, primary screen, biochemical, small-molecule microarray, residues 44-93, 635 nm fluorescence (AID 1108); settings: small-molecule microarray binding, fluorescence 635 nm; higher = more signal;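 further: E7 fragment applied at 1 µg/mL in TBST for 1 h at 4 C; score combines spot fluorescence with its signal to noise ratio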
[12] = modulators of HCV replicon luciferase signal, primary screen, HCV replication inhibitor project, Huh7 cells, luciferase reporter (AID 1109); settings: 48 h, higher = more signal;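 further: huh7 hepatoma cells harbouring a luciferase neomycin HCV replicon reporter; luciferase luminescence as measure of HCV replicon replication; test concentration not given here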
[13] = molecular target: Left-right determination factor 2 (Homo sapiens) (UniProt O00292); experiment: LEFTY2 binders on small-molecule microarrays, primary screen, biochemical, small-molecule microarray, 635 nm fluorescence scan (AID 1110); settings: LEFTY2 binding, higher = more signal
Left-right determination factor 2 (Homo sapiens), sequence (O00292 whole entry, looked up): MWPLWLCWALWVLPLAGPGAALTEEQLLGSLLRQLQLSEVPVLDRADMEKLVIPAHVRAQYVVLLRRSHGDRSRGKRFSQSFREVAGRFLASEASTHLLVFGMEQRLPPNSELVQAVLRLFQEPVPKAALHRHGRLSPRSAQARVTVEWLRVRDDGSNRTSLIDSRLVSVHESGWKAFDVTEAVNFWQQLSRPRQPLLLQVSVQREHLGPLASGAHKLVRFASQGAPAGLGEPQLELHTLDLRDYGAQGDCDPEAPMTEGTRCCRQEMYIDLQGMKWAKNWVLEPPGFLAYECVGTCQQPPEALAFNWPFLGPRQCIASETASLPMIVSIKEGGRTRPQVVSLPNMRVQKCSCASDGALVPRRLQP

[14] = molecular target: Calmodulin-1 (Homo sapiens) (UniProt P0DP23); experiment: CALM1 binders on microarrays, EGTA buffer, profiling panel, biochemical, small-molecule microarray, Cy5-labelled CALM1 (AID 1111); settings: Cy5-CALM1 binding fluorescence, higher = more signal;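 further: labelled calmodulin applied in Tris saline Tween buffer holding calcium plus EGTA and DTT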
[15] = molecular target: Calmodulin-1 (Homo sapiens) (UniProt P0DP23); experiment: calcium-bound CALM1 binders on microarrays, profiling panel, artefact control for SMM control-protein annotation, biochemical, small-molecule microarray, Cy5-labelled CALM1, plus calcium (AID 1112); settings: Cy5-CALM1 binding fluorescence, higher = more signal;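 further: score merges spot fluorescence with signal to noise from triplicate slides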
[16] = small-molecule microarray binders of probe aWnt5a, primary screen, biochemical, biotinylated probe, 635/667 nm fluorescence (AID 1113); settings: higher = more signal;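 further: score merges 667 nm fluorescence intensity with signal-to-noise per printed feature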
[17] = small-molecule microarray binders of probe aShh, primary screen, biochemical, biotinylated probe, 635/667 nm fluorescence (AID 1114); settings: higher = more signal;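 further: probe is biotin-labelled aShh protein from a stem cell growth factor screen; measures binding of labelled protein to compounds printed on the slide; score merges feature fluorescence at 667 nm with signal-to-noise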
[18] = small-molecule microarray binders of probe aNog, primary screen, biochemical, biotinylated probe, 635/667 nm fluorescence (AID 1115); settings: higher = more signal;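 further: probe is biotinylated aNog protein used at 0.15 µg/mL for 1 h at 4 C; z-score combines 667 nm fluorescence of each spot with its signal to noise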
[19] = molecular target: Torsin-1A-interacting protein 1 (Homo sapiens) (UniProt Q5JTV8); experiment: LAP1 binders from COS7 cell lysate, primary screen, small-molecule microarray, 635/667 nm fluorescence (AID 1116); settings: COS7-hLAP1 lysate binding, 635 nm fluorescence, higher = more signal
Torsin-1A-interacting protein 1 (Homo sapiens), sequence (Q5JTV8 whole entry, looked up): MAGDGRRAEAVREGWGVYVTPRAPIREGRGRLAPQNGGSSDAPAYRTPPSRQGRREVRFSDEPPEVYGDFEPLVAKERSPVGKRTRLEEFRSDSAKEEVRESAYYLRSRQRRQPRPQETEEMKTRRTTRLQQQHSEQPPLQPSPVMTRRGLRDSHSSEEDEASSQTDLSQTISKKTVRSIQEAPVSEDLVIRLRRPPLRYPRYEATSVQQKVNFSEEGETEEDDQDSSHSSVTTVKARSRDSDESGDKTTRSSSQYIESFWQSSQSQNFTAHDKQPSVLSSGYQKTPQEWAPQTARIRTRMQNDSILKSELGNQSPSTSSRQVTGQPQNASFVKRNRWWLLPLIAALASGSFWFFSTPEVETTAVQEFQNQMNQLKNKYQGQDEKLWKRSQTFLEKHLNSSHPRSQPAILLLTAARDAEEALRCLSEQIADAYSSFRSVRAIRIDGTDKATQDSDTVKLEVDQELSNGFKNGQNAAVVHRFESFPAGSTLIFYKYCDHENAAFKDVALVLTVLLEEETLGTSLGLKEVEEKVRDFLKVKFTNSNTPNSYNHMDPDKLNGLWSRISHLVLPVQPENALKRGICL

[20] = molecular target: Alpha-bungarotoxin (Bungarus multicinctus) (UniProt P60615); experiment: alpha-bungarotoxin binders on microarray, profiling panel, artefact control for SMM control protein annotation, biochemical, small-molecule microarray, Alexa647 label, 635/667 nm fluorescence (AID 1117); settings: alpha-BTX-A647 binding fluorescence, higher = more signal
Alpha-bungarotoxin (Bungarus multicinctus), sequence (P60615 whole entry, looked up): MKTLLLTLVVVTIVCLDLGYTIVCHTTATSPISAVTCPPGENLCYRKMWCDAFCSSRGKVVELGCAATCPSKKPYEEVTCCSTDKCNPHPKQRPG

Compound	composite z-score [1]	composite z-score [2]	composite z-score [3]	z-score [4]	composite z-score [5]	composite z-score [6]	composite z-score [7]	composite z-score [8]	composite z-score [9]	composite z-score [10]	composite z-score [11]	z-score [12]	composite z-score [13]	composite z-score [14]	composite z-score [15]	composite z-score [16]	composite z-score [17]	composite z-score [18]	composite z-score [19]	composite z-score [20]
COc1ccc(COC(=O)NN=C2C[C@@H](O)[C@@H](O)[C@@H]3[C@@H]4C(=O)N([C@@H](C)c5ccccc5)C(=O)[C@@H]4CC[C@@H]23)cc1	0.397	0.0429	-0.305	0.158 (inactive)	0.132	-0.111	0.362	0.192	0.244	0.878	-0.372	0.426	0.609	-0.213	-0.392	-0.169	0.0121	-0.288	0.51	0.0288
COC(=O)[C@H](C)NC(=O)CCC1CC(OC(=O)NCc2cccc3ccccc23)CC2(CCCC(COC(=O)NCCC(C)C)O2)O1 (stereo not given in full)	1.41	-0.144	-0.391	-0.119 (inactive)	0.481	0.247	0.374	0.463	0.188	0.199	0.991	-0.243	0.449	-0.234	-0.371	-0.109	-0.147	-0.268	-0.228	-0.178
CON=C(C)CCN1CCCCc2nc(C)c(C)cc21	0.636	-0.144	-0.0831	0.248 (inactive)	0.443	0.213	0.657	0.507	0.881	1.52	-0.111	-0.319	0.679	-0.327	-0.817	0.11	-0.147	-0.337	0.445	-0.0996
O=C1[C@H]2[C@H]3[C@H](O)[C@H](O)CC(=NO[C@@H]4O[C@H](CO)[C@@H](O)[C@H](O)[C@H]4O)[C@@H]3CC[C@H]2C(=O)N1C[C@@H]1CCCO1	0.355	-0.29	-0.565	-1.45 (inactive)	0.784	0.839	0.448	0.738	0.35	-0.808	1.3	-0.682	0.495	-0.158	-0.572	-0.28	-0.0769	-0.238	-0.0974	-0.103
CCN1C(C)=C(C(=O)OC)[C@@H](c2ccccc2)N2C(=O)[C@](O)(C(=O)OC)CC(C(C)=O)=C12	-0.166	-0.324	-0.745	0.15 (inactive)	0.302	0.489	0.633	0.557	0.514	0.423	0.285	0.308	0.784	-0.232	-0.604	-0.0037	-0.179	0.0511	0.455	0.371
CO[C@@H]1[C@H](O)CO[C@H]1C=Cc1ccccc1	1.55	-0.261	-0.41	-0.0979 (inactive)	0.961	-0.135	0.0571	0.211	0.365	0.512	0.258	-0.696	0.509	-0.0028	-0.144	0.0078	-0.16	-0.0563	0.0195	0.241
CO[C@H]1COC(=O)[C@H](C)COC(=O)[C@H](C)NC(=O)CC=C[C@H]1C	0.378	-0.579	-1.42	0.0547 (inactive)	1.07	1.24	1.54	1.51	1.28	0.843	0.429	-0.935	0.945	-0.891	-1.85	-0.154	0.0121	-0.41	0.143	-0.369
CCOC(=O)CCN1C(=O)[C@H]2[C@H]3[C@H](O)[C@H](O)CC(=NNC(=O)OCC)[C@H]3CC[C@H]2C1=O	0.533	-0.55	-0.799	-0.24 (inactive)	0.0385	-0.542	0.459	0.567	0.913	1.26	-0.0248	-2.37	0.679	-0.842	-1.67	-0.1	-0.0626	0.121	-0.0184	-0.798
CC(=O)OC[C@H]1O[C@@H](ON=C(C)CCN2CCCCc3nc(C)c(C)cc32)[C@H](OC(C)=O)[C@@H](OC(C)=O)[C@@H]1OC(C)=O	0.834	-0.208	-0.664	-1.29 (inactive)	1.23	1.19	1.11	1.28	1.39	0.328	1.16	-0.997	0.962	-0.336	-0.767	-0.0337	0.0121	-0.0129	0.479	-0.546
CCN1C(=O)[C@H]2[C@H]3[C@H](O)[C@H](O)CC(=NOC[C@@H](O)[C@H]4O[C@@H]5OC(C)(C)O[C@@H]5[C@H]4O)[C@@H]3CC[C@H]2C1=O	1.03	-0.242	-0.461	0.217 (inactive)	0.203	-0.246	0.227	0.24	0.284	0.46	-0.629	-0.299	0.484	-0.154	-0.324	-0.096	-0.0289	-0.0733	-0.209	0.0203
CCCC[C@H]1CN2[C@@H](CC[C@@H](C)[C@@H]2c2ccc(Br)cc2)C(=O)O1	0.801	-0.1	-0.442	0.541 (inactive)	0.28	0.707	0.457	0.562	0.296	0.0442	1.01	-1.04	0.671	0.849	-0.0228	-0.158	0.0121	-0.188	0.755	0.678
